Assay results as given in PubChem BioAssay (NCI).
The panel holds about 83,000 compounds, 20% with a hit somewhere; the sample as a whole holds those more often.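 Each cell line was grown in a 96-well plate and treated with one concentration of compound for 48 hours. Values below 10 were considered active.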 Values without a mark were called inactive. Active and inactive are the calls of the source.

Assays:
Test in all cases: NCI-60 one-dose screen, 48 h (100 = growth as untreated, 0 = no growth, -100 = all killed)
Details in all cases: 10 µM unless noted
SR leukemia = test system: SR leukemia
RPMI-8226 leukemia = test system: RPMI-8226 leukemia
OVCAR-8 ovarian = test system: OVCAR-8 ovarian
OVCAR-5 ovarian = test system: OVCAR-5 ovarian
OVCAR-4 ovarian = test system: OVCAR-4 ovarian
SK-OV-3 ovarian = test system: SK-OV-3 ovarian
IGROV1 ovarian = test system: IGROV1 ovarian
OVCAR-3 ovarian = test system: OVCAR-3 ovarian
HS 578T breast = test system: HS 578T breast
NCI/ADR-RES ovarian = test system: NCI/ADR-RES ovarian
T-47D breast = test system: T-47D breast
BT-549 breast = test system: BT-549 breast
MDA-MB-435 melanoma = test system: MDA-MB-435 melanoma
MCF7 breast = test system: MCF7 breast
HCT-116 colon = test system: HCT-116 colon
HCC-2998 colon = test system: HCC-2998 colon
KM12 colon = test system: KM12 colon
SW-620 colon = test system: SW-620 colon

SMILES | growth (SR leukemia) | growth (RPMI-8226 leukemia) | growth (OVCAR-8 ovarian) | growth (OVCAR-5 ovarian) | growth (OVCAR-4 ovarian) | growth (SK-OV-3 ovarian) | growth (IGROV1 ovarian) | growth (OVCAR-3 ovarian) | growth (HS 578T breast) | growth (NCI/ADR-RES ovarian) | growth (T-47D breast) | growth (BT-549 breast) | growth (MDA-MB-435 melanoma) | growth (MCF7 breast) | growth (HCT-116 colon) | growth (HCC-2998 colon) | growth (KM12 colon) | growth (SW-620 colon)
C#CCOc1ccc2ncnc(Nc3ccc(NC(=O)CCl)cc3)c2c1 | -7.69% (active) | -16.7% (active) | 2.5% (active) | 30.5% | -17.5% (active) | 22.4% | -55.3% (active) | -38.6% (active) | 27.6% | 7.93% (active) | 16.2% | -19.5% (active) | 17.7% | 5.26% (active) | 0.822% (active) | 65.2% | 8.97% (active) | 
CC(C)(C)[Si](C)(C)O[C@H]1C(=O)C=CN2CC=C[C@@H]12 | 81.8% [100 µM] | 115% [100 µM] | 97% [100 µM] | 94.4% [100 µM] | 110% [100 µM] | 101% [100 µM] | 114% [100 µM] | 103% [100 µM] | 95.3% [100 µM] | 106% [100 µM] | 92% [100 µM] |  | 102% [100 µM] | 96.5% [100 µM] | 92.9% [100 µM] | 111% [100 µM] | 104% [100 µM] | 104% [100 µM]
CCN(CC)CCNC(=O)c1cn2ncnc(Oc3ccc(NC(=O)Nc4ccc(Cl)c(C(F)(F)F)c4)c(F)c3)c2c1C | -32.3% (active) | -16.6% (active) | 45.4% | 54.6% | 6.15% (active) | 82% | -36.6% (active) | -3.03% (active) | -7.92% (active) | 56.8% | 64.5% | 30.3% | -78.8% (active) | -65% (active) | -79.3% (active) | -88.9% (active) | -30.5% (active) | 
COc1ccc(N2CCC(=O)NC2=S)cc1 | 116% | 105% | 106% | 102% | 106% | 103% | 108% | 109% | 98.7% | 98% | 102% | 101% | 109% | 95.2% | 105% | 95.9% | 106% | 
COc1cc(CNS(=O)(=O)c2ccc(C)cc2)ccc1OCc1cn(-c2ccc(F)cc2)nn1 | 78.9% | 61.1% | 95.5% | 102% | 72.2% | 85.2% | 94.1% | 91.1% | 97.8% | 85.8% | 53.7% | 83.6% | 94.4% | 85.9% | 83.6% |  | 97.6% | 
Cc1ccccc1/C=C1\CN(C(=O)OC(C)(C)C)C/C(=C\c2ccccc2C)C1=O | 8.93% (active) | -23.7% (active) | 17.1% | 51.1% | -2.97% (active) | 74.9% | 26% | -30.9% (active) | 31.2% |  | 51.8% | 70.3% | 12% | 19.2% | -53.9% (active) | 3.27% (active) | -32.8% (active) | 5.37% (active)
CCCCCCCCCCCCCCCC(N)c1ccccc1 (centres undefined) | -26.1% (active) | -27.9% (active) | -26.3% (active) | 79.7% | -15.8% (active) | 77.1% | -46.6% (active) | -70.2% (active) | 60.6% |  | 33.5% | 92.9% | 6.53% (active) | -67.3% (active) | -100% (active) | -98.2% (active) | -75.4% (active) | -49.3% (active)
O=C(Cn1cc(CN2CCCCCC2)nn1)Nc1ccc2c(ccn2Cc2ccccc2)c1 | 36.8% | 64.3% | 98.4% | 105% | 87% | 82.7% | 94% | 95.7% |  | 102% | 69.8% | 86.9% | 96.6% | 90.2% | 95% | 97.6% | 93.8% | 96.9%
O=C(Cc1ccccc1)Nc1nc(O)c(/C=C2\C(=O)C=Cc3ccccc32)s1 | 104% | 106% | 97.5% | 104% | 100% | 83% | 102% | 102% | 97.8% |  | 90% | 98.9% | 101% | 101% | 90.1% | 110% |  | 95.7%
COC1C[C@H](O[C@@H]2C[C@H](O[C@@H]3C[C@H](O[C@@H]4C(=O)c5c(cc6cc(O[C@H]7C[C@@H](O[C@H]8C[C@@H](O)[C@H](O)C(C)O8)[C@H](O)C(C)O7)c(C)c(O)c6c5O)C[C@H]4C(OC)C(=O)[C@@H](O)[C@@H](C)O)OC(C)[C@H]3O)OC(C)[C@@H]2O)OC(C)[C@@H]1O (some centres undefined) | 10.2% | -1.8% (active) | 2.54% (active) | 14.2% | 12.1% | 16.6% | 9.46% (active) | 3.14% (active) | 7.26% (active) |  | -4.81% (active) | -20.4% (active) | -62% (active) | 4.52% (active) | 4.82% (active) |  | 4.61% (active) | 
Cc1nc2sc(C(=O)Nc3cccc(Cl)c3C)c(N)c2cc1C(=O)c1ccccc1 | 19.8% | 6.33% (active) | 9.81% (active) | 31.1% | 63.3% | 3.83% (active) | 28.6% | -19.1% (active) | 12.2% |  | 36.8% | 7.58% (active) | -37.4% (active) | 11.1% | 13.1% | 7.04% (active) | 13% | 27%
COP(=O)(OC)C(C)(C)CC(=O)CC(C#N)(C#N)C(C#N)C#N | 95.5% | 87.8% | 105% | 94.4% | 116% | 101% | 110% | 114% |  | 98.4% | 106% | 96.2% | 104% | 92.1% | 92.4% | 92.6% | 104% | 104%
CCN(C(=O)N1CCN(c2cc3c(cc2F)c(=O)c(C(=O)O)cn3C2CC2)CC1)c1nc(-c2ccc(Cl)cc2)cs1 | 6.27% (active) | 12.8% | 14.4% | 24.5% | 25.7% | -11.9% (active) | -9.58% (active) | 10.1% | 20.7% | 4.67% (active) | 22.3% |  | 17.9% | 9.42% (active) | 9.89% (active) |  | 13.1% | 18.3%
N=C(N)c1ccc(-c2ccc(-c3cc(Cl)cc(Cl)c3)o2)o1 | -50% (active) | -33.6% (active) | -41.7% (active) | -72.2% (active) | -76.3% (active) | -59% (active) | -52.5% (active) | -87.9% (active) | 64.8% |  | -58.3% (active) | 88.8% | -92.8% (active) | -77.6% (active) | -69.4% (active) | -77.8% (active) | -78.9% (active) | -87.4% (active)
COc1ccc(C(=O)Nc2ncc(Cc3ccc(F)cc3)s2)cc1 | 11.1% | 15.9% | 27.6% | 29.6% | 48.9% | 44.6% | 18.3% | -22.2% (active) | 31.7% |  | 33.6% | 40.4% | 2.51% (active) | 12.3% | 13.1% | 8.19% (active) | 3.05% (active) | 31%
Cc1ccccc1NC(=O)c1sc2nc(C)c(C(=O)/C=C/c3ccccc3)cc2c1N | 24.4% | -24.7% (active) | 6.75% (active) | 20.8% | 51.3% | 82% | 10.3% | -5.72% (active) | 10% (active) | 1.11% (active) | 32% |  | -22.7% (active) | 9.97% (active) | 10.1% | -36.9% (active) | 9.57% (active) | -10.5% (active)
O=S(=O)(Nc1ccccc1)c1ccc(C2CC3(Cl)C(Cl)=C(Cl)C2(Cl)C3(Cl)Cl)cc1 (centres undefined) | 18.8% | 13.8% | 55.6% | 60.1% | 44% | 76% | 54.8% | 26% | 54.8% |  | 29.4% | 76.4% | 23.6% | 23.2% | 17.6% | 53.5% | 22.7% | 30.7%
